Active and inactive are the calls of the source. The calls were made as follows: active = hit-call score of the fitted dose curve at least 0.9, where 1 is the maximum; inactive = score below 0.9.
Assays:
Conditions in all cases: mRNA level, 48 h; actives raise or lower the signal
[1] = read-out: MicroRNA 122 (MIR122), gene 406906; assay: LTEA_HepaRG_MIR122: Life Technologies and Expression Analysis (LTEA) Assay for MicroRNA 122 (MIR122) using HepaRG (AID 2283516); also: the transcript read is the microRNA miR-122
Method in brief: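 HepaRG, 48 h exposure, 8-pt half-log from 100 uM, 0.5% DMSO; TaqMan qRT-PCR; bidirectional fit vs DMSO.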

[2] = read-out: matrix metalloproteinase-10 (MMP10), MMP10 (gene 4319); assay: LTEA_HepaRG_MMP10: Life Technologies and Expression Analysis (LTEA) Assay for matrix metalloproteinase-10 (MMP10) using HepaRG (AID 2283517)
Method in brief: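 Differentiated HepaRG cells in serum-free induction medium exposed 48 h in duplicate to 8-point half-log series up to 100 uM in 0.5% DMSO. mRNA quantified by qRT-PCR, normalised to ACTB, GAPDH, POLR2A; bidirectional fit versus DMSO.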

MYC, MYC (gene 4609) = assay: LTEA_HepaRG_MYC: Life Technologies and Expression Analysis (LTEA) Assay for MYC using HepaRG (AID 2283518)
Method in brief: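 Differentiated HepaRG cells exposed 48 h in serum-free induction medium to 8 concentrations (top 100 uM, half-log steps; 0.5% DMSO), duplicate. MYC mRNA measured by Fluidigm qRT-PCR, normalized to ACTB, GAPDH, POLR2A; bidirectional fit versus DMSO.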

[3] = read-out: Paternally Expressed 10 (PEG10), PEG10 (gene 23089); assay: LTEA_HepaRG_PEG10: Life Technologies and Expression Analysis (LTEA) Assay for Paternally Expressed 10 (PEG10) using HepaRG (AID 2283520);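 as to AC50: PEG10 transcript by qRT-PCR normalised to ACTB GAPDH and POLR2A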
Method in brief: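 Chemicals tested on HepaRG cells for 48 h, highest concentration 100 uM. PEG10 expression assessed by qRT-PCR relative to DMSO control.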

[4] = read-out: Protein phosphatase 2A (PPP2R4), PTPA (gene 5524); assay: LTEA_HepaRG_PPP2R4: Life Technologies and Expression Analysis (LTEA) Assay for Protein phosphatase 2A (PPP2R4) using HepaRG (AID 2283522)
Method in brief: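 Gene-expression endpoint in HepaRG hepatic cells: 48 h treatment across eight half-log concentrations up to 100 uM in 0.5% DMSO. PPP2R4 mRNA by qRT-PCR, normalized to three endogenous control genes.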

[5] = read-out: solute carrier (SLC22A1), SLC22A1 (gene 6580); assay: LTEA_HepaRG_SLC22A1: Life Technologies and Expression Analysis (LTEA) Assay for solute carrier (SLC22A1) using HepaRG (AID 2283524)
Method in brief: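 Differentiated human HepaRG cells in serum-free induction medium, exposed 48 h in duplicate to 8-point half-log series from 100 µM top in 0.5% DMSO. SLC22A1 mRNA by TaqMan qRT-PCR normalized to ACTB, GAPDH, POLR2A; bidirectional fit versus DMSO.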

[6] = read-out: Pyruvate Dehydrogenase Kinase 4 (PDK4), PDK4 (gene 5166); assay: LTEA_HepaRG_PDK4: Life Technologies and Expression Analysis (LTEA) Assay for Pyruvate Dehydrogenase Kinase 4 (PDK4) using HepaRG (AID 2283525)
Method in brief: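 HepaRG cells plated 48 h, then switched to serum-free induction medium and exposed in duplicate for 48 h to 8 half-log concentrations from 100 uM in 0.5% DMSO. PDK4 mRNA measured by qRT-PCR, normalized to ACTB, GAPDH and POLR2A; bidirectional fit versus DMSO.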

[7] = read-out: NAD(P)H dehydrogenase [quinone] 1 (NQO1), NQO1 (gene 1728); assay: LTEA_HepaRG_NQO1: Life Technologies and Expression Analysis (LTEA) Assay for NAD(P)H dehydrogenase [quinone] 1 (NQO1) using HepaRG (AID 2283526)
Method in brief: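 Human HepaRG hepatic cells received chemicals for 48 h in serum-free induction medium with 0.5% DMSO, up to 100 uM. Expression was assessed by TaqMan qRT-PCR against housekeeping controls and fitted bidirectionally against DMSO.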

[8] = read-out: Nuclear factor erythroid 2-related factor 2 (Homo sapiens) (UniProt Q16236); assay: LTEA_HepaRG_NFE2L2: Life Technologies and Expression Analysis (LTEA) Assay for Nuclear factor erythroid 2-related factor 2 (NFE2L2) Transcription Factor using HepaRG (AID 2283527)
Method in brief: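 Differentiated human HepaRG cells, serum-free induction medium, exposed 48 h in duplicate to eight half-log concentrations up to 100 uM in 0.5% DMSO. NFE2L2 mRNA by Fluidigm TaqMan qRT-PCR, normalised to ACTB, GAPDH, POLR2A; bidirectional change versus DMSO.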

[9] = read-out: Signal transducer and activator of transcription 3 (Homo sapiens) (UniProt P40763); assay: LTEA_HepaRG_STAT3: Life Technologies and Expression Analysis (LTEA) Assay for Signal transducer and activator of transcription (STAT3) using HepaRG (AID 2283529)
Method in brief: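 Differentiated HepaRG cells, serum-free induction medium, dosed 48 h in duplicate, 8 half-log concentrations from 100 uM in 0.5% DMSO. STAT3 mRNA by qRT-PCR, normalised to ACTB, GAPDH, POLR2A; bidirectional fit versus DMSO.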

[10] = read-out: solute carrier (SLCO1B1), SLCO1B1 (gene 10599); assay: LTEA_HepaRG_SLCO1B1: Life Technologies and Expression Analysis (LTEA) Assay for solute carrier (SLCO1B1) using HepaRG (AID 2283530)
Method in brief: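 Differentiated human HepaRG cells were exposed for 48 h in serum-free induction medium to eight half-log concentrations, top 100 uM, in 0.5% DMSO. SLCO1B1 mRNA was measured by qRT-PCR, normalized to ACTB, GAPDH and POLR2A, and fitted bidirectionally against DMSO.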

[11] = read-out: sulfotransferase 2A1 (SULT2A1), SULT2A1 (gene 6822); assay: LTEA_HepaRG_SULT2A1: Life Technologies and Expression Analysis (LTEA) Assay for sulfotransferase 2A1 (SULT2A1) using HepaRG (AID 2283531)
Method in brief: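 HepaRG human liver cells, 48 h exposure in serum-free induction medium to 8 half-log concentrations topping at 100 µM (0.5% DMSO), duplicate wells. SULT2A1 mRNA measured by TaqMan qRT-PCR, normalized to ACTB/GAPDH/POLR2A; bidirectional fit against DMSO.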

[12] = read-out: Transforming Growth Factor (TGFA), TGFA (gene 7039); assay: LTEA_HepaRG_TGFA: Life Technologies and Expression Analysis (LTEA) Assay for Transforming Growth Factor (TGFA) using HepaRG (AID 2283532)
Method in brief: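 Differentiated HepaRG cells exposed 48 hours in serum-free induction medium, 0.5% DMSO vehicle, 8-point half-log series from 100 uM, in duplicate. TGFA mRNA by TaqMan qRT-PCR, normalised to ACTB, GAPDH, POLR2A; bidirectional fit versus DMSO.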

[13] = read-out: Transforming Growth Factor (TGFB1), TGFB1 (gene 7040); assay: LTEA_HepaRG_TGFB1: Life Technologies and Expression Analysis (LTEA) Assay for Transforming Growth Factor (TGFB1) Transporter using HepaRG (AID 2283533)
Method in brief: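 Differentiated HepaRG cells exposed 48 hr in serum-free induction medium to eight half-log concentrations up to 100 uM (0.5% DMSO), duplicate; TGFB1 mRNA by TaqMan qRT-PCR normalised to ACTB, GAPDH, POLR2A; bidirectional fit against DMSO.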

TIMP1, TIMP1 (gene 7076) = assay: LTEA_HepaRG_TIMP1: Life Technologies and Expression Analysis (LTEA) Assay for TIMP1 using HepaRG (AID 2283534)
Method in brief: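 Differentiated HepaRG cells exposed 48 h in serum-free induction medium, duplicates, eight half-log concentrations from 100 uM in 0.5% DMSO. TIMP1 mRNA by qRT-PCR normalized to ACTB, GAPDH, POLR2A; bidirectional fitting against DMSO.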

[14] = read-out: Tumor necrosis factor receptor 1 (TNFRSF1A), TNFRSF1A (gene 7132); assay: LTEA_HepaRG_TNFRSF1A: Life Technologies and Expression Analysis (LTEA) Assay for Tumor necrosis factor receptor 1 (TNFRSF1A) using HepaRG (AID 2283535)
Method in brief: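 Differentiated HepaRG cells in serum-free induction medium, exposed 48 h in duplicate to 8 half-log concentrations up to 100 uM in 0.5% DMSO. TNFRSF1A mRNA by Fluidigm TaqMan qRT-PCR, normalized to ACTB, GAPDH, POLR2A; bidirectional fit.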

[15] = read-out: matrix metalloproteinase-3 (MMP3), MMP3 (gene 4314); assay: LTEA_HepaRG_MMP3: Life Technologies and Expression Analysis (LTEA) Assay for matrix metalloproteinase-3 (MMP3) using HepaRG (AID 2283519)
Method in brief: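 HepaRG cells (~100,000/well) in serum-free induction medium were dosed in duplicate for 48 h with an 8-point half-log series from 100 uM, 0.5% DMSO. MMP3 mRNA was quantified by Fluidigm TaqMan qRT-PCR, normalized to three housekeeping genes.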

Measured: AC50

Chain of Nuclear factor erythroid 2-related factor 2 (Homo sapiens) (Q16236 whole entry, looked up): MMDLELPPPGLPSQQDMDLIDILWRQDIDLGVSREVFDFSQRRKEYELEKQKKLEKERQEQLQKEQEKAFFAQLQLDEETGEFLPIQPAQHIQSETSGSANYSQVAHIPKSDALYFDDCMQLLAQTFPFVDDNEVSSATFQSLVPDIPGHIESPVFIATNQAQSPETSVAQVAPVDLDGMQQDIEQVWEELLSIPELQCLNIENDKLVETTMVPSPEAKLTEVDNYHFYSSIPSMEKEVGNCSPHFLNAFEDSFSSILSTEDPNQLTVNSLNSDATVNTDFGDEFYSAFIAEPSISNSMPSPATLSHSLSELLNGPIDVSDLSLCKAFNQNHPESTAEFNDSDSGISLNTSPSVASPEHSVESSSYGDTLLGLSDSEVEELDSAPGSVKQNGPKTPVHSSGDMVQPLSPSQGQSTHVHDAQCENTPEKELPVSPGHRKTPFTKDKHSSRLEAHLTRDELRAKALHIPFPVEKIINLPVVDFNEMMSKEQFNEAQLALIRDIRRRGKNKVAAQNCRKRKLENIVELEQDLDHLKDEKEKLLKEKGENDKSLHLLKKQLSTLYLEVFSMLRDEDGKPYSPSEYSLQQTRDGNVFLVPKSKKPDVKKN
Chain of Signal transducer and activator of transcription 3 (Homo sapiens) (P40763 whole entry, looked up): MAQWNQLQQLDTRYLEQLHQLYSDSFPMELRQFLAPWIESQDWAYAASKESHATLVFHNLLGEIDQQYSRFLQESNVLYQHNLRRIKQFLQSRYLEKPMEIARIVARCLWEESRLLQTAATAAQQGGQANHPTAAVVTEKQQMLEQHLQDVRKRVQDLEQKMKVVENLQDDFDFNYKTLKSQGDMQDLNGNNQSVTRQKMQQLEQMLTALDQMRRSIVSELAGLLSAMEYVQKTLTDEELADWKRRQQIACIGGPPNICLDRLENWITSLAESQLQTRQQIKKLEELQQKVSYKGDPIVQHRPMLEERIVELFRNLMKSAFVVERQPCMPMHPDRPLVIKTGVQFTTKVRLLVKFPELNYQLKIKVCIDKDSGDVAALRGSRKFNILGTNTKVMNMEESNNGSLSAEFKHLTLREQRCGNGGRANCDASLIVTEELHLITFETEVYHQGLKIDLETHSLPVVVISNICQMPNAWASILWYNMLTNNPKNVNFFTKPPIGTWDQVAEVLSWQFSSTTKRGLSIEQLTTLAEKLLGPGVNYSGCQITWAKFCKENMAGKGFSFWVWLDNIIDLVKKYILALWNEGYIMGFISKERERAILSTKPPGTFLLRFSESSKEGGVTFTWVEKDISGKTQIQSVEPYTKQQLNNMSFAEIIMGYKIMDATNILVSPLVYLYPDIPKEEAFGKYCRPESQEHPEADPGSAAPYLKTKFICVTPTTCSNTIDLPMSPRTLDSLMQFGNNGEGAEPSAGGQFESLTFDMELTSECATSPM

CC#Cc1cc(C)nc(Nc2ccccc2)n1
active: [1] 21.7 µM | MYC, MYC (gene 4609) 28.4 µM | [3] 13.1 µM | [5] 26.4 µM | [6] 19.2 µM | [8] 30.2 µM | [9] 6.11 µM | [10] 29.2 µM | [11] 5.75 µM
inactive: [2] | [4] | [7] | [12] | [13] | TIMP1, TIMP1 (gene 7076) | [14]

Oc1c(Cl)c(Cl)c(Cl)c(Cl)c1Cl
inactive: [6] | [8]
active: [1] 3.65 µM | [2] 25.5 µM | MYC, MYC (gene 4609) 16.1 µM | [15] 6.02 µM | [3] 2.11 µM | [4] 2.22 µM | [7] 6.48 µM | [9] 1.19 µM | [10] 3.96 µM | [11] 4.65 µM | [12] 12.3 µM | [13] 5.06 µM | TIMP1, TIMP1 (gene 7076) 14.9 µM | [14] 5.95 µM

Oc1ccc(Cl)cc1Cl
inactive: all assays above

ClC1=C(Cl)[C@]2(Cl)[C@@H]3[C@@H](Cl)[C@H]4O[C@H]4[C@@H]3C1(Cl)C2(Cl)Cl
not listed: [5]
inactive: all other assays above

Source: PubChem BioAssay (EPA / NIEHS)
